One assay relates to Staphylococcus aureus. In words: Antibacterial activity against Staphylococcus aureus MRSA ATCC 43300 (CO-ADD:GP_020); MIC in CAMBH media using NBS plates, by Resazurin F(560/590). It is filed as functional. The note with it: Concentration 20 uM, ASSAY_TEST Inhibition of Bacterial Growth, detection method Resazurin, Fluorescence (ex560/em590), MEDIA CAMHB, plate type 384well, CORNING #3640, time 18 hr. (In general: Resazurin is reduced to fluorescent resorufin, in cell work by metabolically active cells.)

The next assay concerns Acinetobacter baumannii. In words: Antibacterial activity against Acinetobacter baumannii ATCC 19606 (CO-ADD:GN_034); MIC in CAMBH media using NBS plates, by Resazurin F(560/590). It is filed as functional. The note with it: Concentration 20 uM, ASSAY_TEST Inhibition of Bacterial Growth, detection method Resazurin, Fluorescence (ex560/em590), MEDIA CAMHB, plate type 384well, CORNING #3640, time 18 hr.

The test system of another assay is Escherichia coli. In words: Antibacterial activity against Escherichia coli ATCC 25922 (CO-ADD:GN_001); MIC in CAMBH media using NBS plates, by Resazurin F(560/590). It is filed as functional. The note with it: Concentration 20 uM, ASSAY_TEST Inhibition of Bacterial Growth, detection method Resazurin, Fluorescence (ex560/em590), MEDIA CAMHB, plate type 384well, CORNING #3640, time 18 hr.

A further assay deals with Klebsiella pneumoniae. The note with it: Concentration 20 uM; ASSAY_TEST Inhibition of Bacterial Growth; detection method Absorption (OD600); MEDIA CAMHB; plate type 384well; NBS; CORNING #3640; time 18 hr.
The test system of the next assay is Candida albicans. To be noted: 20 µM.
The next assay relates to Cryptococcus neoformans. The note with it: Concentration 20 uM; ASSAY_TEST Inhibition of Fungal Growth; detection method Resazurin; Absorption (OD600-OD570); plate type 384well; NBS; CORNING #3640.

For part of these data: Entries with a potency or affinity are not part of this list.

Turning to `CC(=O)Nc1ccc(S(=O)(=O)N=S(C)C)cc1`, the Inhibition with Staphylococcus aureus is 11.09%; in the assay on Acinetobacter baumannii, 5.41%; in the assay with Escherichia coli it was 5.54%; with Klebsiella pneumoniae it was 15.05%; in the assay with Candida albicans it was 3.87%; with Cryptococcus neoformans, -12.86%.

As to `COC(=O)c1ccccc1NCCO`, the Inhibition with Staphylococcus aureus was -8.89%; in the assay on Acinetobacter baumannii it was 2.46%; in the assay on Escherichia coli it was 10.44%; in the assay on Klebsiella pneumoniae, 7.33%; in the assay with Candida albicans it was -0.42%; in the assay with Cryptococcus neoformans, -9.6%.

Consider `O=C(O)c1nn(-c2ccccc2-c2nnc(O)nc2O)c(=O)[nH]c1=O`, for which the Inhibition was determined as 28.61% with Staphylococcus aureus; 10.46% in the assay on Acinetobacter baumannii; 9.27% in the assay with Escherichia coli; 22.91% in the assay with Klebsiella pneumoniae; 1.7% in the assay on Candida albicans; 4.78% in the assay with Cryptococcus neoformans.

Regarding `Cc1cc(C)c(C#N)c(Sc2nc(C)c([N+](=O)[O-])c(C)c2C#N)n1`, the Inhibition was 33.8% in the assay with Staphylococcus aureus; 4.2% in the assay with Acinetobacter baumannii; 1.58% in the assay on Escherichia coli; 21.76% in the assay with Klebsiella pneumoniae; 8.27% in the assay with Candida albicans; 2.92% in the assay with Cryptococcus neoformans.

In the case of `CCOC(=O)Nc1ccc2[nH]c(-c3cscn3)nc2c1`, the Inhibition with Staphylococcus aureus was 14.96%; with Acinetobacter baumannii, -19.41%; in the assay with Escherichia coli, 13.31%; with Klebsiella pneumoniae, 4.63%; with Candida albicans, -2.03%; with Cryptococcus neoformans, -11.31%.

Take `CC(NC(=O)c1ccc(Cl)c(Cl)c1)c1ccc(-c2ccccc2)cc1` (stereo unspecified): the Inhibition in the assay with Staphylococcus aureus is 12.08%; with Acinetobacter baumannii it was 7.23%; in the assay with Escherichia coli, 12.06%; in the assay on Klebsiella pneumoniae, 14.03%; in the assay on Candida albicans it was -5.14%; in the assay on Cryptococcus neoformans it was -10.74%.

Regarding `CCOC(=O)Cc1cc(=O)[nH]n(-c2ccccc2)c1=O`, the Inhibition in the assay with Staphylococcus aureus was 5.46%; in the assay with Acinetobacter baumannii, 4.69%; in the assay with Escherichia coli, 13.24%; in the assay with Klebsiella pneumoniae, 12.15%; in the assay on Candida albicans it was 4.43%; in the assay with Cryptococcus neoformans, -10.57%.

For `CC(=O)Oc1ccc(OC(C)=O)c2c1CC(C)=C(C)C2`, the Inhibition in the assay on Staphylococcus aureus was 4.66%; in the assay on Acinetobacter baumannii, -3.24%; in the assay with Escherichia coli, 12.77%; in the assay on Klebsiella pneumoniae it was 4.69%; with Candida albicans it was 1.46%; in the assay on Cryptococcus neoformans, -18.35%.

For `O=C(O)c1cc2ccccc2cc1Nc1ccccc1`, the Inhibition is 0.16% in the assay on Staphylococcus aureus; 5.64% in the assay on Acinetobacter baumannii; -16.93% in the assay on Escherichia coli; 8.83% with Klebsiella pneumoniae; 12.2% in the assay with Candida albicans; 17.2% in the assay with Cryptococcus neoformans.

Turning to `O=c1[nH]c(=O)n2ncnc2[nH]1`, the Inhibition was 16.94% with Staphylococcus aureus; -11.21% with Acinetobacter baumannii; 5.82% in the assay on Escherichia coli; 7.37% with Klebsiella pneumoniae; -1.3% in the assay on Candida albicans; -10.02% in the assay with Cryptococcus neoformans.

In the case of `S=C1N(c2ccccc2)CN(C2CCCCC2)CN1c1ccccc1`, the Inhibition in the assay on Staphylococcus aureus is 0.84%; with Acinetobacter baumannii it was 12.71%; with Escherichia coli it was -2.84%; with Klebsiella pneumoniae, 1.62%; in the assay with Candida albicans it was 3.07%; with Cryptococcus neoformans, -5.37%.

Regarding `CC12CCC(/C(=N/c3ccc(/N=C4\C(=O)C5(C)CCC4C5(C)C)cc3)C1=O)C2(C)C`, the Inhibition in the assay with Staphylococcus aureus was -7.11%; in the assay on Acinetobacter baumannii, -9.62%; in the assay with Escherichia coli, 14.23%; in the assay on Klebsiella pneumoniae, 11.61%; in the assay with Candida albicans, 0.19%; in the assay on Cryptococcus neoformans, -4.9%.

As to `CCCOc1nc2c(c(=O)n(C)c(=O)n2C)n1C`, the Inhibition with Staphylococcus aureus was 17.4%; with Acinetobacter baumannii, 10%; with Escherichia coli it was 3.82%; with Klebsiella pneumoniae it was -6.25%; with Candida albicans it was 1.36%; with Cryptococcus neoformans, -4.51%.

As to `Cn1nc(NC(=O)C(F)(F)F)c2ncc(-c3ccc(Cl)cc3)nc21`, the Inhibition with Staphylococcus aureus is 20.42%; in the assay on Acinetobacter baumannii, 13.75%; in the assay on Escherichia coli, 1.31%; in the assay with Klebsiella pneumoniae, 13.33%; with Candida albicans, 2.95%; in the assay on Cryptococcus neoformans, -3.57%.

Consider `Cc1cccc(C(O)C(O)c2cccc(C)n2)n1` (stereo unspecified), for which the Inhibition in the assay with Staphylococcus aureus was 7.22%; in the assay with Acinetobacter baumannii, -14.61%; with Escherichia coli, 8.35%; in the assay with Klebsiella pneumoniae, 7.91%; in the assay on Candida albicans, 0.07%; with Cryptococcus neoformans, -7.77%.

`CC(=O)Oc1ccc(C(c2ccc(OC(C)=O)cc2)c2ccccn2)cc1` [BISACODYL]: the Inhibition was 25.36% in the assay on Staphylococcus aureus; -9.02% in the assay on Acinetobacter baumannii; 15.4% with Escherichia coli; 14.3% in the assay with Klebsiella pneumoniae; 0.53% with Candida albicans; -1.75% in the assay on Cryptococcus neoformans.

With `Cc1ccc(-c2cc(C(=O)O)c3ccccc3n2)c(C)c1`, the Inhibition with Staphylococcus aureus was 11.92%; in the assay on Acinetobacter baumannii, 8.6%; in the assay on Escherichia coli, -3.13%; in the assay on Klebsiella pneumoniae it was 18.95%; in the assay with Candida albicans, 8.35%; with Cryptococcus neoformans, -6%.

As to `O=C(Nc1ccc(Br)cc1)Nc1ccccc1Cl`, the Inhibition in the assay on Staphylococcus aureus is 14.34%; in the assay on Acinetobacter baumannii, -1.5%; in the assay on Escherichia coli, 10.13%; with Klebsiella pneumoniae, 5.62%; with Candida albicans it was 1.52%; in the assay on Cryptococcus neoformans, -9.14%.

With `CCCN(CCC)CC(=O)N1CC(=O)Nc2ccccc21`, the Inhibition in the assay with Staphylococcus aureus is -18.07%; with Acinetobacter baumannii, -3.41%; in the assay on Escherichia coli it was -10.49%; in the assay on Klebsiella pneumoniae it was 8.75%; in the assay on Candida albicans it was 3.75%; with Cryptococcus neoformans, -3.68%.

Regarding `COc1ccc(NC(=O)N2CCN(C(=O)Nc3ccc(OC)cc3)CC2)cc1`, the Inhibition in the assay with Staphylococcus aureus was 0.79%; with Acinetobacter baumannii, 9.56%; with Escherichia coli it was -5.74%; in the assay with Klebsiella pneumoniae it was 5.35%; in the assay on Candida albicans, -1.52%; in the assay on Cryptococcus neoformans it was 3.31%.

Regarding `CNc1ccc(/N=N/c2cc[n+]([O-])cc2C)cc1C`, the Inhibition with Staphylococcus aureus was -1.07%; in the assay with Acinetobacter baumannii, -11.34%; with Escherichia coli it was 7.82%; in the assay on Klebsiella pneumoniae it was 8.63%; in the assay on Candida albicans, -0.41%; in the assay on Cryptococcus neoformans, -28.56%.

For orientation: Inhibition means the drop in the measured response relative to a control, in per cent.

The values are drawn from ChEMBL document CHEMBL4296182, “CO-ADD screening of NIH NCI Diversity Set V”.
